TbREL1 primary: TbREL1 inhibition, primary screen. P86926. TbREL1 RNA ligation, FRET fluorescence. actives 0.49% (n = 89,000). AID 1117264. inhibition, % at 9.66 µM;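 active means inhibition above the mean inhibition across all screened compounds plus 3 SD, cut at about 11% in these data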;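 further: 0% = plate median of test wells and 100% = NSC42067 control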
Target sequence (P86926 whole entry, looked up): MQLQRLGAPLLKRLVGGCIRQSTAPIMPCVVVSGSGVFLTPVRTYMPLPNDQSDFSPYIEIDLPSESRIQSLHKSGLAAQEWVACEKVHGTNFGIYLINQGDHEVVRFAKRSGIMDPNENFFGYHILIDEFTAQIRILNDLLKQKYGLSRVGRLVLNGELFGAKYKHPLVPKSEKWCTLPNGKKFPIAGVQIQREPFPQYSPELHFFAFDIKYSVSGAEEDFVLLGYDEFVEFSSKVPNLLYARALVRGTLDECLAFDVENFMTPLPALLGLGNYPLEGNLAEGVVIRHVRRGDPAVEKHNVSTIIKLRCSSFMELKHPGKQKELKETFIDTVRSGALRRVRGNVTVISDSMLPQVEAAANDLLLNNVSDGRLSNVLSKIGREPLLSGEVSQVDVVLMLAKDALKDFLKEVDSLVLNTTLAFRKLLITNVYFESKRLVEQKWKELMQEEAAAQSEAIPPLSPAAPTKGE
TbREL1 conf: TbREL1 inhibition, confirmation; shares compounds with TbREL1 primary; TbREL1 RNA ligation, FRET fluorescence; inhibition, % at 9.66 µM; actives 37% (n = 390); AID 1117282;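 active means mean inhibition across replicates above a set limit taken from the earlier primary screen, cut at about 11% in these data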;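 further: 0% = REL1 with substrate and DMSO and 100% = REL1 plus control inhibitor NSC42067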
Starred values were filed as active, the others as inactive; nt = not tested or not shown. This excerpt belongs to a sample that is enriched for hits.

SMILES | TbREL1 primary | TbREL1 conf
COC(=O)C1=C(C)N(Cc2ccc(Cl)cc2)C(=S)NC1c1ccc(OC)cc1 (centres undefined) | -3 | nt
COC(=O)c1ccc[n+](CC(=O)c2ccc(Br)cc2)c1 | 11* | 0
Cc1cc(OCCOCCNCc2ccccc2)ccc1C(C)C | 19* | 9
COc1ccc([C@H]2OC(=O)C[C@H]2C(=O)N2CCN(C(=O)C3CCCO3)CC2)cc1OC (some centres undefined) | -3 | nt
Cc1ccc(N(C)S(=O)(=O)c2c[nH]c3ccc([N+](=O)[O-])cc23)cc1 | 14* | 9
O=C(CN1CCN(c2ccc(O)cc2)CC1)Nc1ccc2c(c1)OCCO2 | -2 | nt
CCOc1ccc(-n2c(COc3ccccc3)nnc2SCC(=O)Nc2ccc(OCc3ccccc3)cc2)cc1 | 1 | nt
C[C@H]1[C@H](NC(=O)c2ccc(Cl)c(C(F)(F)F)c2)CC[C@@]23CCCN2C(=O)CCC[C@@H]13 | -1 | nt
O=C(OCCCCSc1nnc(-c2cccc3ccccc23)o1)c1ccc(F)cc1 | -1 | nt
Cc1ccc(-c2cc(-c3nnc(SCC(=O)N4c5ccccc5Sc5ccc(Cl)cc54)n3N)[nH]n2)cc1 | 2 | nt
COc1cccc(-c2cc3nc(-c4ccco4)cc(N4CCN(C(C)=O)CC4)n3n2)c1 | 6 | nt
Cc1ccc(C(OCC(O)CN2CCCCC2)c2ccccc2)cc1 (centres undefined) | 13* | 6
OC(c1ccccc1)(c1ccccc1)C1CCN(CCCOc2ccc(Cl)cc2)CC1 | 9 | nt
COc1ccc(Cn2ccc3ccc(-c4ccc5ccn(C(=O)c6cccc(OC)c6)c5c4)cc32)cc1 | -2 | nt
Cn1cccc1/C=C1\SC(=S)N(NC(=O)c2ccccc2)C1=O | 4 | nt
COc1ccc(OC)c(S(=O)(=O)N(CC(=O)NC2CCC(C)CC2)c2cc(C)cc(C)c2)c1 (centres undefined) | 3 | nt
COc1ccc(C(=O)NN)cc1COc1ccc(Br)cc1 | 6 | nt
COc1ccc(CNCCC(c2ccccc2)c2ccc(OC(C)C)cc2)cc1OC (centres undefined) | 10 | nt
Cn1cccc1CC(=O)NN=C/C=C\c1ccco1 | 67* | 2
CC1(C)CC(NC(=O)c2cccc(S(=O)(=O)N(Cc3ccccc3)c3ccccc3)c2)CC(C)(C)N1 | 13* | 6
Cc1cccc(C(=O)N[C@@H]2CC[C@@]34CCCN3C(=O)CCC[C@H]4[C@H]2C)c1 | 6 | nt
CC(=O)N(C)c1ccc(NC(=O)/C=C/c2ccccc2Cl)cc1 | -3 | nt
O=C(Nc1nc2ccccc2s1)c1ccc(F)cc1 | 15* | 7
CC(C)C[C@H]1CNC(=S)N1CC1CCCN1C[C@H](CC(C)C)N1C[C@H](Cc2ccccc2)N(CC2CCCCCC2)C1=S (some centres undefined) | -4 | nt
Cc1ccc(C(C)C)c(OCCNS(C)(=O)=O)c1 | -2 | nt
SMILES | TbREL1 primary | TbREL1 conf
C=C[C@]1(C)C=C2C(=O)[C@@]3(O)OC(=O)[C@@]4(CCCC(C)(C)[C@H]34)[C@@]2(O)CC1 | 7 | nt
COc1ccc(C(=O)c2c(C(F)(F)F)oc3c2C(=O)c2ccccc2C3=O)cc1OC | 4 | nt
O=C(NCc1ccccc1CN1CCCC1)c1cc2cc(Cl)ccc2o1 | 12* | 4
O=C(c1ccccc1-c1nc(-c2ccc(F)cc2)no1)N1CCCC1 | -1 | nt
C[C@@H]1CN([C@H](C)CO)C(=O)c2cc(Br)cnc2O[C@@H]1CN(C)C(=O)NC1CCCC1 | 1 | nt
Nc1ccc2nc(-c3ccccn3)[nH]c2c1 | 0 | nt
CNC(=O)[C@@H](NC(=O)[C@H](CC(C)C)[C@H](O)C(=O)NO)C(C)(C)C | 0 | nt
CCOC(=O)C1(C)CCN1C(=O)c1cc(OC)ccc1Br (centres undefined) | -1 | nt
O=C(CCNC(=O)c1ccc(Cl)cc1)Nc1ncccc1O | 19* | 1
C[C@H](NC(N)=O)C(=O)OCC(=O)Nc1ccc(OC(F)F)cc1 | 12* | -1
COc1cc(C(=O)/C=C/c2cccnc2)c([N+](=O)[O-])cc1OC | 2 | nt
O=C(COC(=O)Cc1ccc(Br)cc1)NC1CC1 | -1 | nt
Cc1ccc(CSc2nnc(-c3cc(-c4ccc(C)cc4)n[nH]3)n2N)cc1 | 2 | nt
O=c1c2cc3ccccc3nc2ncn1CCc1ccc(Cl)cc1 | 2 | nt
Cn1cc(C(=O)N/N=C/C(Br)=C\c2ccccc2)ccc1=O | -3 | nt
COc1ccc(-n2c(SCC(=O)NNC(=S)Nc3ccccc3)nc3ccccc3c2=O)cc1 | -5 | nt
Cc1ccc2nc(N(CCCN(C)C)C(=O)c3ccc(S(=O)(=O)N4CCc5ccccc5C4)cc3)sc2c1 | 0 | nt
Cc1cccc(C)c1NC(=O)C1CCCN1S(=O)(=O)c1cccc2cccnc12 (centres undefined) | -2 | nt
O=C1C(NC(=O)N2c3ccccc3C=Cc3ccccc32)CCCCN1Cc1ccc(Cl)cc1 (centres undefined) | 3 | nt
Cc1ccc(C(=O)C[n+]2cc(-c3ccc(C)cc3)n3c2CCCCC3)cc1 | 9 | nt
CCS(=O)(=O)n1nc(-c2ccc(Cl)cc2)nc1N | 0 | nt
Fc1cc(F)c(CSc2nnc(-c3cccnc3)n2Cc2ccccc2)cc1F | -1 | nt
O=C(NCC(c1ccccc1)c1ccccc1)[C@H](Cc1ccccc1)NC1(C(=O)NC2CCCCC2)CCCCCC1 | 12* | 0
C=CCOC(=O)N1CCN(C(=O)c2ccc3nc(C)n(C4CCCC4)c3c2)CC1 | -3 | nt
Cc1ccc(C(C)C)c(OCCNCCc2ccccc2)c1 | 13* | 15*
SMILES | TbREL1 primary | TbREL1 conf
Cc1cc(C)nc(SCC(=O)Nc2nccs2)n1 | 0 | nt
Cc1ccc(C(=O)C2COC(=O)C2)cc1 (centres undefined) | 20* | 5
CC(O)CNc1ncnc2cc(-c3ccc(F)cc3)sc12 (centres undefined) | 7 | nt
CCn1c2ccccc2c2cc(NC(=O)CSc3nnc(-c4ccccc4)n3Cc3ccco3)ccc21 | -3 | nt
CC1(C)CC2CN(Cc3ccccc3)S(=O)(=O)N2C1 (centres undefined) | 5 | nt
O=c1c2cc3cc4c(cc3nc2ncn1CCc1ccccc1)OCO4 | 15* | 2
COc1ccc(-c2cnnc(N/N=C/c3ccc(OC)c(OC)c3)n2)cc1 | 11* | -2
COc1ccc(C(CCNCc2ccc(OC(C)C)cc2)c2ccccc2OC)cc1 (centres undefined) | 15* | 19*
COc1ccc(S(=O)(=O)N2CCN(CC(O)CN3CCOCC3)CC2)cc1 (centres undefined) | 3 | nt
Cc1ccc(C)c(NC(=O)CN(C)C(=O)Cc2ccccc2)c1 | -1 | nt
COc1ccc(NC(=O)c2ccc(-c3ccc([N+](=O)[O-])cc3)o2)cc1 | -1 | nt
CCCOc1ccc(C(F)(F)F)cc1NC(=O)CN1C(=O)C(=O)N(CC)C1=O | 0 | nt
COC(=O)C1=C(C)N(Cc2ccccc2)C(=S)NC1c1ccc(-c2ccccc2)cc1 (centres undefined) | -6 | nt
CCOC1=C2[C@H](c3ccccc3F)N(S(=O)(=O)c3ccc(C)cc3)C[C@H]2n2c(=O)n(-c3ccccc3)c(=O)n2C1 | 2 | nt

Screens: PubChem, The Scripps Research Institute Molecular Screening Center
